# ChEMBL document CHEMBL3988442, “University of Dundee, Small-Polar-MMV Screening Library” (2021)
# Hit rate of the full screen: of about 48,000 compounds, about 13,000 (27%) showed an effect of 50% or more. The list shows a part of the results.
# Test system: Wolbachia pipientis
# Assay: Anti-Wolbachia Cell-Based Screen
# Format: functional
# Design: scale not given: in the data most compounds retested in dose-response had high values
# Settings: 5 µM
row,SMILES,Percent Effect [%]
1,CN(CCn1nc2ccccn2c1=O)CC(=O)N(C)C1CCCCC1,82.2
2,CN(C)c1cccc(C2CCCN2S(N)(=O)=O)c1 (centres undefined),-8.581
3,Cc1nc(-c2cnn(C)c2)nc2c1CN(C(=O)c1ccc[nH]1)CC2,-2.829
4,CC(C)CN1CCC(N2CCC(C(=O)N(C)C)CC2)CC1.O=C(O)C(F)(F)F.O=C(O)C(F)(F)F,126.3
5,CN(C)CCNC(=O)c1cc2c(s1)CCN2S(C)(=O)=O,114.7
6,CCn1cc(S(=O)(=O)N2CCCC3(CC=CNC3=O)C2)c(C)n1 (centres undefined),118.1
7,COc1ccc(C(=O)NS(=O)(=O)c2cncc(Br)c2)cc1OC,-20.98
8,Cc1c(Cl)c(C(=O)N2C[C@@H](C(=O)O)[C@H](c3cccnc3)C2)nn1C,7.348
9,O=C(CSC(F)(F)F)N1CCC2(CCCN(C3CCOCC3)C2=O)C1 (centres undefined),96.55
10,O=C(C1CCSCC1)N1CC[C@H]2OCC[C@@]2(COCC2CC2)C1,-16.75
11,CCNC(=O)[C@@H]1C[C@@H](NC(=O)c2cccn2C)CN1CCCSC,111.5
12,Fc1cccc(-c2cccc(N3CCC(NC4CCCOC4)CC3)c2)c1 (centres undefined),80.75
13,O=C(O)C(F)(F)F.O=C1N(c2ccsc2)CCC12CCCN(CC1CC1)C2 (centres undefined),0.74
14,Cn1cccc1CNCC1CCCn2cc(C(C)(C)C)nc21 (centres undefined),4.297
15,CN1CCn2c(-c3cccc(F)c3)cnc2C12CCN(CC1CC1)CC2.O=C(O)C(F)(F)F.O=C(O)C(F)(F)F.O=C(O)C(F)(F)F,-9.47
16,CN(CC1CCOC1)c1ccc(Br)cn1 (centres undefined),73.32
17,Cc1cccc(CN2CCS(=O)(=O)[C@@H]3CCN(C(=O)C4CC4)CC[C@@H]32)n1.O=C(O)C(F)(F)F,4.108
18,CC(=O)NC1CCCN(C(=O)c2ccc(Br)cc2O)C1 (centres undefined),-3.443
19,CN1CC2(CCN(S(=O)(=O)C3CC3)CC2)c2ccccc21.O=C(O)C(F)(F)F,-12.74
20,Cc1ccc(N2CCCC(NCc3cccc4c3OCCO4)C2)nn1 (centres undefined),17.19

row,SMILES,Percent Effect [%]
1,CCN(C)C[C@@H]1CN(C(=O)c2cc(C(F)(F)F)n[nH]2)C[C@@H]1CO,95.2
2,COc1ccc(C(=O)NC2CC2)c(OC2CCN(C3CCC3)CC2)c1,0.9223
3,CC(C)(C)CN[C@@H]1CO[C@H](CNC(=O)C2CCCC2)[C@H]1O,-14.33
4,Cc1cc(C(=O)NC2CCCN(c3ccccc3)C2=O)on1 (centres undefined),-7.232
5,CS(=O)(=O)NC1CCCN(Cc2ccc(OCc3ccccn3)cc2)C1 (centres undefined),2.735
6,CCn1ccnc1CN1CCN(c2nc(C)cc(OC)n2)CC1,-15.82
7,Cc1nn(C)c2c(=O)n(CC(=O)NC3CCCCC3)ccc12,138.3
8,O=C(Nc1cnccn1)[C@@H]1C[C@H]2OCC[C@H]2N(c2ncc(F)cn2)C1,-10.05
9,Nc1nc(C2CCN(C(=O)c3cncs3)CC2)cs1,-2.594
10,C/C=C(\C)CN1C[C@H](c2cccc(OC)c2)[C@@H](N)C1,1.044
11,O=C(N1CCCC1)N1C[C@H]2CCC[C@@]2(COCc2ccccn2)C1.O=C(O)C(F)(F)F,108.6
12,CC(=O)N(C)c1nc(CN2CCCC2Cn2nc(C)cc2C)cs1 (centres undefined),89.05
13,CCN(c1ccc(C(=O)N2CCC(C)CC2)cc1)S(=O)(=O)CC,137.9
14,CCc1cnc(CN2C(=O)CC3(CCSC3)C2=O)o1 (centres undefined),-1.105
15,CC1=C(CCN2CC[C@@H](N3CCC(O)CC3)[C@H](O)C2)C(C)(C)CCC1,-3.551
16,CN(C)CCN1CCO[C@H]2CCN(C(=O)c3cccs3)CC[C@@H]21.O=C(O)C(F)(F)F.O=C(O)C(F)(F)F,-1.673
17,Cc1nc(C)n(CC2CCCN(c3ccc(C#N)cn3)C2)n1 (centres undefined),123
18,CN(C)CC(=O)N1CCC2(CC1)CN(c1ncccn1)CCO2.O=C(O)C(F)(F)F,-4.698
19,O=C(c1ccc(F)cc1F)N1C[C@@H](O)[C@H](N2CCOCC2)C1,7.48
20,COc1ccc(-c2nc(CNC3CCc4nc(C)nn4C3)no2)cc1 (centres undefined),131.6

row,SMILES,Percent Effect [%]
1,Cc1nnsc1CN1C[C@@H]2CC[C@H](C1)N(Cc1ccccc1)C2,-5.089
2,COCCN1CC[C@@H]2O[C@@H](COCC(=O)N3CCCC3)CC[C@@H]21.O=C(O)C(F)(F)F,-7.716
3,CN(C)C(C(=O)NCCSc1ncn[nH]1)c1cccc(F)c1 (centres undefined),-5.881
4,CCc1ccccc1OC1CN(C(=O)c2ccnc(OC)c2)C1,-7.047
5,Cc1ccccc1CN1CCCN(S(=O)(=O)N(C)C2CCCCC2)CC1,-4.096
6,Cn1cc(C2CC(=O)NC23CCN(Cc2ccncc2)CC3)cn1.O=C(O)C(F)(F)F.O=C(O)C(F)(F)F (centres undefined),100.3
7,CS(=O)(=O)N1CCC2(CC1)CN(CC1CC1)CC21CCNC1=O.O=C(O)C(F)(F)F (centres undefined),-40.94
8,CCN1CCN(C(=O)c2ccc3c(c2)CCCN3)[C@H]2CS(=O)(=O)C[C@H]21,-2.171
9,CC1CCN(C(=O)Cn2cc(I)cn2)CC1,2.364
10,CN(Cc1cc(F)ccc1F)CC(C)(CO)CO,17.08
11,CN1CCC2(CCN(CC3CCOCC3)CC2)C1=O.O=C(O)C(F)(F)F,-1.769
12,CCc1cc(NCc2cccnc2N2CCCCC2)n2ncnc2n1,-26.62
13,COc1cc(C)ccc1OCc1nc(C(=O)N2CCCC2)co1,0.1288
14,Cc1nc2cc(=O)[nH]n2c(C)c1CC(=O)Nc1cn[nH]c1,-20.81
15,CN(C)C(=O)COC1COC2(CCN(CC3CCOCC3)CC2)C1.O=C(O)C(F)(F)F (centres undefined),121.3
16,CNC(=O)Cc1ccc(NC(=O)NCc2nc(C)sc2C)cc1,5.733
17,Cc1noc([C@@H]2C[C@H]3CN(Cc4ccc5c(c4)OCO5)C[C@H]3O2)n1.O=C(O)C(F)(F)F,-40.6
18,O=c1c2cccnc2cnn1CC(O)c1ccc(F)c(F)c1 (centres undefined),-16.55
19,CC(C)(C)OC(=O)N1CCC(NCc2cnn(C(C)(C)C)c2)CC1,-19.8
